Results: PubChem BioAssay (NCI)
The panel holds about 79,000 compounds, 15% with a hit somewhere; the sample as a whole holds those more often. Values without a mark were called inactive. Active and inactive are the calls of the source. Rule as the data show it: active = growth inhibition above about 70%; inactive = the rest.

How the values were obtained:
[1] = NCI Yeast Anticancer Drug Screen. Data for the rad50 strain (AID 155);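 also: 0% = growth of vehicle-only cultures of the same strain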; details: S. cerevisiae rad50 strain growth inhibition, hits give high values
How it was run: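 Growth of the mutant yeast was measured after compound exposure and referenced to vehicle-treated cultures.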

[2] = NCI Yeast Anticancer Drug Screen. Data for the mec2-1 strain (AID 157); details: S. cerevisiae mec2-1 strain, hits give high values
How it was run: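 mec2-1 yeast strain, carrying an alteration in DNA damage repair or cell cycle control, was exposed to compounds; growth inhibition was measured relative to vehicle-treated controls.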

[3] = NCI Yeast Anticancer Drug Screen. Data for the sgs1 mgt1 strain (AID 161);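 also: 0% = growth of cultures given vehicle only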; details: S. cerevisiae sgs1 mgt1 strain, hits give high values
How it was run: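 Compounds are added to genetically altered yeast, and growth is compared with cultures given vehicle alone to give percent inhibition.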

[4] = NCI Yeast Anticancer Drug Screen. Data for the cln2 rad14 strain (AID 165);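 also: 0% = growth equal to vehicle treated cultures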; details: S. cerevisiae cln2 rad14 strain, hits give high values
How it was run: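 Yeast carrying cln2 and rad14 alterations (cell cycle control and DNA damage repair) were exposed to compounds. Growth inhibition was measured against vehicle-treated controls.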

[5] = NCI Yeast Anticancer Drug Screen. Data for the bub3 strain (AID 167); details: S. cerevisiae bub3 mutant strain, hits give high values
How it was run: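 Whole-cell yeast assay. The mutant strain was incubated with compounds, and growth inhibition was determined by comparison with vehicle-treated cells.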

[6] = NCI Yeast Anticancer Drug Screen. Data for the mlh1 rad18 strain (AID 175); details: S. cerevisiae mlh1 rad18 strain growth inhibition, hits give high values
How it was run: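 Growth inhibition of the yeast strain was measured after compound exposure and expressed relative to vehicle-treated controls. The strain carries defined defects in DNA damage repair.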

[7] = at 5.0 µM (retest, dose inferred, filed as 0.5)
[8] = at 50.0 µM (retest, dose inferred, filed as 5.0)

Row | Structure (SMILES) | growth inhibition [1, 7] | growth inhibition [1, 8] | growth inhibition ([1]; at 50.0 µM) | growth inhibition [2, 7] | growth inhibition [2, 8] | growth inhibition ([2]; at 50.0 µM) | growth inhibition [3, 7] | growth inhibition [3, 8] | growth inhibition ([3]; at 50.0 µM) | growth inhibition [4, 7] | growth inhibition [4, 8] | growth inhibition ([4]; at 50.0 µM) | growth inhibition [5, 7] | growth inhibition [5, 8] | growth inhibition ([5]; at 50.0 µM) | growth inhibition [6, 7] | growth inhibition [6, 8] | growth inhibition ([6]; at 50.0 µM)
1 | CC/C(=N\OC(=O)Nc1ccccc1)c1ccc(OC(=O)Nc2ccccc2)cc1 | 4% | 22% | 60.5% | -7% | 58% | 55% | 2% | 46% | 76.8% (active) | -4% | 7% | 49.6% | 1% | 48% | 33.1% | 2% | 24% | 76.1% (active)
2 | CC(=O)Oc1cc(Cl)ccc1Cc1ccc(Cl)cc1OC(C)=O | 0% | 87% (active) | 94.5% (active) | 1% | 78% (active) | 91.4% (active) | 0% | 76% (active) | 85.1% (active) | 2% | 89% (active) | 90.7% (active) | 2% | 83% (active) | 94.8% (active) | 1% | 90% (active) | 94.7% (active)
3 | CN(NC1OC(=O)c2ccccc21)c1ccc(C(F)(F)F)cc1[N+](=O)[O-] (configuration not stated) | 46% | 39% | 65.7% | 33% | 36% | 54.2% | 43% | 49% | 55.1% | 25% | 31% | 71.2% (active) | 43% | 69% | 36.2% | 47% | 48% | 54.5%
4 | O=S(=O)(Nc1ccccc1Cl)c1ccccc1 | 19% | 80% (active) | 74.8% (active) | 1% | 88% (active) | 81.7% (active) | 4% | 91% (active) | 78.7% (active) | 24% | 81% (active) | 73.1% (active) | -32% | 90% (active) | 81.1% (active) | -2% | 84% (active) | 69.2%
5 | COc1ccc(-c2ccccc2)cc1SCCC(=O)O | 3% | 15% | 79.7% (active) | -1% | 21% | 70.5% (active) | 4% | 32% | 48.3% | -7% | 17% | 77.7% (active) | 0% | 10% | 65.2% | -2% | 20% | 87% (active)
6 | CCCCn1c(C)nc2cc(C(F)(F)F)cc(N)c21 | 0% | 41% | 78.6% (active) | -4% | 35% | 48.3% | 0% | 31% | 93.6% (active) | -5% | 8% | 6.6% | -8% | 10% | 31.9% | -11% | 65% | 43.5%
7 | Cc1ccc(S(=O)(=O)NC2(C=O)CCC(C(C)(C)C)CC2)cc1 (configuration not stated) | 15% | 86% (active) | 77.7% (active) | 20% | 88% (active) | 68.4% | 25% | 84% (active) | 82% (active) | 20% | 92% (active) | 77.5% (active) | 19% | 88% (active) | 84.7% (active) | 37% | 95% (active) | 81% (active)
8 | Cn1cnc(=S)c2[nH]cnc21 | -1% | -2% | 10.9% | -3% | -4% | -0.45% | -2% | -5% | -4.55% | -2% | -4% | 59.6% | 0% | -5% | -8.5% | -4% | -1% | 4.05%
9 | CC(C)C1=CC(=O)C(C)(C2C(O)CC3(C)C4CC=C5C(CCC(O)C5(C)C)C4(C)C(=O)CC23C)O1 (configuration not stated) | 65% | 80% (active) | 73.2% (active) | 78% (active) | 87% (active) | 74.5% (active) | 64% | 74% (active) | 68.8% | 54% | 83% (active) | 75% (active) | 78% (active) | 86% (active) | 62.2% | 85% (active) | 89% (active) | 69.4%
10 | Clc1cc2c(c3ncccc13)OCN(Cc1ccccc1)C2 | 16% | 76% (active) | 99.2% (active) | 1% | 33% | 99.5% (active) | 14% | 98% (active) | 99.5% (active) | 9% | 98% (active) | 99.2% (active) | -3% | 99% (active) | 99.4% (active) | 23% | 99% (active) | 99.3% (active)
11 | CC(=O)NC(CCC(=O)O)C(=O)O.[NH-]C1CCCCC1[NH-].[Pt+2] (configuration not stated) | 96% (active) | 99% (active) | 99.5% (active) | 99% (active) | 99% (active) | 99.3% (active) | 98% (active) | 99% (active) | 100% (active) | 88% (active) | 98% (active) | 99.4% (active) | 99% (active) | 98% (active) | 99% (active) | 96% (active) | 99% (active) | 99.2% (active)
12 | CN(C)c1nc(=NCc2ccco2)ss1 | 12% | 51% | 1.8% | 17% | 53% | 2.3% | 25% | 80% (active) | 17.9% | 13% | 32% | 5.2% | 32% | 76% (active) | -53% | 29% | 74% (active) | 9.8%
13 | CCCCCCCCCc1ccc(OCC(O)CO)cc1 (configuration not stated) | -3% | 98% (active) | 99.6% (active) | -1% | 99% (active) | 99.7% (active) | 2% | 99% (active) | 99.8% (active) | -11% | 98% (active) | 99.5% (active) | -9% | 98% (active) | 99.8% (active) | -4% | 98% (active) | 99.5% (active)
14 | COc1ccc(CN2C(=O)C(Cl)=C(Cl)C2=O)c(OC)c1 | -1% | 50% | 99.5% (active) | 4% | 59% | 99.7% (active) | -2% | 73% (active) | 99.6% (active) | -4% | 27% | 99% (active) | -2% | 68% | 99.5% (active) | -2% | 44% | 99.5% (active)
15 | Cc1cccc2c1CC1(C2)Cc2c(C)cccc2C1=O (configuration not stated) | -3% | 87% (active) | 36.9% | -30% | 78% (active) | 42.1% | -23% | 68% | 57.6% | 26% | 20% | 55.5% | 21% | 92% (active) | 70% (active) | -11% | 52% | 50.4%
16 | COC(=O)C1C(c2ccccc2)=N[C@@H](c2ccccc2)[C@H]1C(=O)OC (some centres not stated) | 2% | -3% | 17.4% | 3% | -2% | -2.15% | 9% | 3% | 17.1% | 6% | 7% | 23.2% | 6% | 32% | 3.55% | 1% | 0% | 76.7% (active)
17 | Cc1cc(=O)c2cc(N=Cc3ccc([N+](=O)[O-])o3)ccc2o1 | -1% | 72% (active) | 74.9% (active) | -10% | 23% | 17.9% | -6% | 54% | 42.6% | 0% | 10% | 21.2% | -4% | 6% | 6.1% | 10% | 49% | 40%
18 | Nc1cc2c(c[n+](CCCBr)c3ccccc23)c2ccccc12 | 41% | 98% (active) | 66.8% | 23% | 99% (active) | 64.6% | 58% | 99% (active) | 68.2% | 46% | 98% (active) | 33.1% | 52% | 99% (active) | 46.5% | 24% | 98% (active) | 71.1% (active)
19 | Clc1ccc2c(NC3CCC(N4CCCCC4)CC3)ccnc2c1 (configuration not stated) | 99% (active) | 97% (active) | -13.2% | 90% (active) | 97% (active) | -25.6% | 93% (active) | 98% (active) | -24.1% | 76% (active) | 97% (active) | 27.1% | 94% (active) | 97% (active) | -79.4% | 98% (active) | 97% (active) | -16%
